D3 antag: D3 dopamine receptor (human) antagonism; 360,000 tested, 2.5% active; P35462; D3R cells, DiscoveRx beta-arrestin luminescence, antagonist mode; active compounds read low; max response, negative = inhibition, %; AID 652054; in the data active = max response below about -50%; also: % is scaled to controls: 0 for no effect and ±100 for the full control effect
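Cells plated overnight at 1500 cells/well, then exposed to library compounds with dopamine controls for 90 minutes at 37 degrees C. DiscoveRx reagent added for 30–60 minutes at room temperature; luminescence read, quantitative HTS format.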
D1 antagonist: human D1 dopamine receptor antagonism. P21728. activity change, negative = inhibition, % at 10 µM. 360,000 tested, 3.2% active. HEK293 TREx D1 cells, calcium flux, dopamine EC80; active compounds read low; in the data active = activity change below about -30%; also: % is scaled to controls: 0 for no effect and ±100 for the full control effect
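Inducible Hek293 Trex D1 cells (tetracycline, overnight, 30 C). Calcium dye 30–90 min RT. Antagonist mode: EC80 dopamine added after 180 s compound read.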
D1 agonist: human D1 receptor agonism; 360,000 tested, 1% active; P21728; activation, % at 2 µM; HEK293 T-REx D1 cells, calcium flux, agonist mode; in the data active = activation above about 30%; also: 0% is about no effect
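Tetracycline-induced HEK293 TREx D1 cells, force-coupled to calcium signalling, were dye-loaded with a no-wash calcium kit. Compound was pin-added after a 10 s baseline. Fluorescence was read kinetically at 1 cycle/s for 180 s, with calcium rises flagged as agonism.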
D1 PAM: human D1 dopamine receptor positive modulation | 360,000 tested, 0.036% active | HEK293 TREx D1 cells, calcium flux, dopamine EC20 potentiation | potentiation, % at 10 µM; in the data active = potentiation above about 30%; also: 0% is about no effect
DRD3 agonist: activates the human D3 dopamine receptor. P35462. max activation, %. D3R DiscoveRx beta-arrestin cells, luminescence, 90 min. 410,000 tested, 0.58% active; in the data active = max activation above about 30%; also: 0% is about no effect
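Agonist mode: compounds and dopamine controls were applied to plated cells for 90 min at 37 degrees C after an overnight attachment at 1500 cells/well. Luminescent read-out followed 30 - 60 minutes at room temperature with DiscoveRx detection reagent.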
* marks the source's active call; other numbers are inactive results; ? = inconclusive; . = no result given. An excerpt weighted towards active compounds, which were near 6% of everything screened.

SMILES	D3 antag	D1 antagonist	D1 agonist	D1 PAM	DRD3 agonist
CC(C)(C)C(=O)NC(=S)NNC(=O)c1ccc(-c2ccccc2)cc1	?	.	262*	30	-29
O=C(c1ccc(O)cc1)c1ccc(C(=O)c2ccc(O)cc2)cc1	14	-80*	22	-10	8
O=C(O)c1cc(N/N=C/c2c(O)ccc3ccccc23)ccc1Cl	-2	-4	4	6	3
O=C(NCc1ccccc1Br)c1cnc2sc(N3CCCCCC3)nn2c1=O	.	-1	0	-7	-9
O=C(CNC(=O)c1ccccc1F)NNC(=O)c1ccccc1O	-59*	3	3	3	-15
O=C(O)c1ccc2c(c1)C(=O)N([C@@H](Cc1ccc(O)cc1)C(=O)O)C2=O	.	27	2	-3	.

Screening results from PubChem BioAssay.
